The list is not random: actives were taken first. Their share in the collection is about 1.9%.
dFosB activator = activators of mouse delta FosB homodimer. P13346. purified delta FosB, TAMRA-CDK5 oligo fluorescence polarization; percent of positive-control signal above neutral wells. activation, % at 25 µM. actives 0.99% (n = 340,000). AID 493131;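 active = mean activation above about 17%, with every replicate also reaching it, limit read from the data, passing the limit was not always enough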
Target sequence (P13346 whole entry, looked up): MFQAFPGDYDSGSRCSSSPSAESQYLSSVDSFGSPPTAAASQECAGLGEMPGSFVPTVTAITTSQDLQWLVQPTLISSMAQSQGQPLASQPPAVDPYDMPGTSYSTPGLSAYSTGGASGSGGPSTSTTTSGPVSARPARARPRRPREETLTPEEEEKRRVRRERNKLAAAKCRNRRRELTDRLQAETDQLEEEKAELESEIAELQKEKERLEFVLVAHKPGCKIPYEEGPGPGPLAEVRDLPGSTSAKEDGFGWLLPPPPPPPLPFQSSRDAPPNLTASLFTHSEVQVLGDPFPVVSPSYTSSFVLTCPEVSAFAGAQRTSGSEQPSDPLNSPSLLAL
GSIS activator = primary screen for activators of insulin secretion dependent on glucose, INS-1E cells, GLuc reporter luminescence; INS-1E GLuc reporter insulin secretion, 2-3 h; activation, % at 16.6 µM; actives 0.61% (n = 370,000); AID 743287;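 active = lowest replicate activation of at least 40%, so every replicate reaches that level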;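 also: 0% = median of neutral control wells and 100% = median of IBMX positive control wells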
A1 inh = inhibitors of the anti-apoptotic protein A1, read as caspase activation; MEF A1-2A-BIM cells, Caspase-Glo 3/7 luminescence, 3 h; percent of clofoctol response, vehicle zero; caspase activation, % (concentration not given with the values); actives 0.066% (n = 330,000); AID 2462;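 active = over half of replicate activation scores above 10%, or exactly half above 10 with the replicate mean above 10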
Vif inh = inhibitors of HIV Vif. HEK293T cells, Vif self-association by quenched fluorescence, imaging, 24 h. inhibition, % at 7.49 µM. actives 0.35% (n = 340,000). AID 602346; in the data active = inhibition above about 50%, passing the limit was not always enough
Neddyl block = cullin neddylation inhibition; inhibition, % at 25 µM; actives 0.58% (n = 360,000); P61081+Q13564; TR-FRET cullin neddylation, biochemical; in the data active = inhibition above about 36%
* marks the source's active call; other numbers are inactive results.

How did Cc1ccc(-c2nnc(NCc3ccccc3)c3ccccc23)cc1 do in these assays?
dFosB activator: -7; GSIS activator: -29; A1 inh: 0; Vif inh: -15; Neddyl block: -12

What do the screens show for `CC(=O)Nc1ccc(Cl)c(-c2nc3ncccc3o2)c1`?
dFosB activator: -15; GSIS activator: 58*; A1 inh: 1; Vif inh: 24; Neddyl block: 16

What do the screens show for `O=C(COc1ccccc1F)Nc1ccc2c(c1)CCC2`?
dFosB activator: 2; GSIS activator: -20; A1 inh: 1; Vif inh: -1; Neddyl block: 12

How did CN(C)C(CNC(=O)c1ccc2[nH]c(=O)c(=O)[nH]c2c1)c1ccco1 (stereo unspecified) do in these assays?
dFosB activator: 2; GSIS activator: 11; A1 inh: 0; Vif inh: 22; Neddyl block: 52*

What do the screens show for `COc1ccc(S(=O)(=O)Nc2ccc3c(c2)C(=O)N([C@H](C)CO)C[C@@H](C)[C@@H](CN(C)S(C)(=O)=O)OCCCC[C@H](C)O3)cc1`?
GSIS activator: 6

Results for O=C(NC(=S)NNC(=O)c1cnccn1)c1ccc(Cl)cc1 ?
dFosB activator: 4; A1 inh: -1; Vif inh: 4; Neddyl block: 55*

What do the screens show for `CC(C)c1nnc2c(N(C)S(=O)(=O)c3ccccc3)nc3ccccc3n12`?
dFosB activator: -1; GSIS activator: 15; A1 inh: 0; Vif inh: -4; Neddyl block: -22

What do the screens show for `COc1ccc(CCNC(=O)CCC(=O)c2cccs2)cc1OC`?
dFosB activator: 6; GSIS activator: 103*; A1 inh: 0; Vif inh: -3; Neddyl block: 14

What do the screens show for `CCC(CO)Oc1cc(NCc2ccc(Cl)cc2)c2ncn(C(C)C)c2c1` (stereo unspecified)?
dFosB activator: 5; GSIS activator: -15; A1 inh: 0; Vif inh: 106*; Neddyl block: -6

What do the screens show for `COc1ccc(CNC(=O)CN2C(=O)NC(c3ccccc3)(c3ccccc3)C2=O)cc1`?
dFosB activator: -11; GSIS activator: -40; A1 inh: 0; Vif inh: 110*; Neddyl block: 11

What do the screens show for `COc1ccc(CCNC(=O)CCN2C(=O)COc3ccccc32)cc1OC`?
dFosB activator: 2; GSIS activator: 27; A1 inh: 0; Vif inh: 126*; Neddyl block: -6

Results for Cc1nn(CC(=O)NC(=O)c2ccccc2)c(C)c1[N+](=O)[O-] ?
dFosB activator: -12; GSIS activator: 32; A1 inh: 1; Vif inh: 54*; Neddyl block: 18

What do the screens show for `CN(C)c1ccc(C=c2c3ccccc3n3c2c2ccccc2[n+]3C)cc1`?
dFosB activator: -259; Vif inh: -9; Neddyl block: 39*

What do the screens show for `COc1ccc2c3c(n(C)c2c1)[C@@H](CO)N(C(=O)c1ccccn1)CC31CN(C(C)=O)C1`?
GSIS activator: 32

How did Cc1cc(NS(=O)(=O)c2ccc(NC(=O)C(C)Oc3ccccc3Cl)cc2)no1 (stereo unspecified) do in these assays?
dFosB activator: 0; GSIS activator: 59*; A1 inh: 0; Vif inh: 25; Neddyl block: 11

What do the screens show for `C[C@H](CO)N1C[C@H](C)[C@@H](CN(C)C(=O)CC2CC2)Oc2cc(C#CC(C)(C)O)ccc2S1(=O)=O`?
GSIS activator: 44*

How did CO[C@@H]1CN(C)C(=O)c2ccc(NC(=O)Cc3ccccc3)cc2OC[C@@H](C)N(CC2CC2)C[C@H]1C do in these assays?
GSIS activator: 8

What do the screens show for `CCC(=O)N(C)C[C@H]1Oc2cc(C#Cc3ccncc3)ccc2S(=O)(=O)N([C@@H](C)CO)C[C@@H]1C`?
GSIS activator: -28

Results for CN1CCN(C(=O)C[C@@H]2C=C[C@H](NS(=O)(=O)c3cccc(F)c3)[C@H](CO)O2)CC1 ?
GSIS activator: 18

How did CN(C)CCNC(=O)/C(=C/c1ccc(-c2ccc(Cl)cc2Cl)o1)NC(=O)c1ccccc1 do in these assays?
dFosB activator: 35*; GSIS activator: 49; A1 inh: 0; Vif inh: -1; Neddyl block: 32

What do the screens show for `CCC(=O)N1CC2(C1)[C@@H](c1ccc(-c3ccc(F)cc3)cc1)[C@H](CO)N2C(C)=O`?
GSIS activator: 2

Screening results from PubChem BioAssay.
